The OligoGym collection

molecular target: FKTN; experiment: pooled miR-30 sensor sort-seq; sequence = guide strand; details: shRNA
Further: reference of the scale not given here.

Sequence	sensor-assay potency score (higher = more potent)
TATCAGATTTGTAATCTTGTAT	0.319
TTCCAAGCTGTCTTCTACCTTC	-0.104
TTTTACATCATCTTTTCCCTGG	0.348
TGCATTGTGAAGTAGAGCCATG	-1.03
TCCATCAACAGTAACTTGCTGT	-0.268
TTTCCTGTCAATGTGTTCTTTA	-0.407
TTGCATTGTGAAGTAGAGCCAT	0.152
TTTTAAACAGTTATCTACCTTT	0.405
TTTAAGTCTCAAGTGGCCGTGC	0.148
TTGACTTGTTCAAAGTTCTTAT	-0.62
ATTTTGACAAACCAGCTCCATT	-1.46
TTTGACTTGTTCAAAGTTCTTA	0.733
TAGTACAACTGAAACAGCAGAA	0.161
TTTGCAGATATAGTGCAGGGGG	-0.241
TAAATAGTGCTTGTAGTAGTAC	-0.0376
ATGTCTACAAACTCAGTCCAGC	-1.47
TTGTTTAATGTTTTCGCTGCTA	0.0989
TTGCATTGTCGATACCATCCTA	-0.0659
TACTTCTTCTACAAAGTGCATT	-0.78
